According to PubChem BioAssay (NCATS):
Records with an inconclusive call do not appear. Where a call stands in place of a potency, no number is given. Calls of active or inactive are those of the source. Calls come from the whole dose curve; as a rule, active = well fitted inhibition curve with a large enough effect; inconclusive = small, poorly fitted or top-dose-only effect; inactive = flat fitted curve, though single readings scatter.

Experiments:
Assay in all cases: qHTS profiling for inhibitors of Plasmodium falciparum proliferation (AID 504749); note: nearly all actives have a fitted effect of over 60% in size
Details in all cases: P. falciparum in erythrocytes, SYBR Green DNA, 72 h; series mostly up to 28.7 µM
[1] = tested on: CP305
Procedure, shortened: (§1)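 Infected RBCs, 0.3% parasitemia/2.5% Hct final; cpd 72 h, 37 C, 5% CO2; lysis buffer with saponin/triton/SYBR Green I, o/n RT dark; FI 485/535; norm. to artemisinin (0.29 uM) and DMSO.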

[2] = tested on: CP315
Procedure, shortened: as §1

[3] = tested on: CP325
Procedure, shortened: as §1

[4] = tested on: CP329
Procedure, shortened: as §1

[5] = tested on: CP335
Procedure, shortened: as §1

[6] = tested on: DFO2036
Procedure, shortened: as §1

[7] = tested on: DIV14
Procedure, shortened: as §1

[8] = tested on: DIV17
Procedure, shortened: as §1

[9] = tested on: DIV30
Procedure, shortened: as §1

[10] = tested on: Dd2
Procedure, shortened: as §1

[11] = tested on: ECU
Procedure, shortened: as §1

[12] = tested on: FAB9
Procedure, shortened: as §1

[13] = tested on: GB4
Procedure, shortened: as §1

[14] = tested on: HB3
Procedure, shortened: as §1

[15] = tested on: JCK
Procedure, shortened: as §1

[16] = tested on: N140
Procedure, shortened: as §1

[17] = tested on: P93_24
Procedure, shortened: as §1

[18] = tested on: P94_40
Procedure, shortened: as §1

[19] = tested on: PAD
Procedure, shortened: as §1

[20] = tested on: ICS
Procedure, shortened: as §1
Potency is the fitted concentration of half-maximal effect.

Row | SMILES | Potency [1] | Potency [2] | Potency [3] | Potency [4] | Potency [5] | Potency [6] | Potency [7] | Potency [8] | Potency [9] | Potency [10] | Potency [11] | Potency [12] | Potency [13] | Potency [14] | Potency [15] | Potency [16] | Potency [17] | Potency [18] | Potency [19] | Potency [20]
1 | Cn1c(CCCC(=O)O)nc2cc(N(CCCl)CCCl)ccc21 | inactive | inactive | inactive | inactive | inactive | inactive | inactive | inactive | inactive | inactive | inactive | inactive | inactive | inactive | inactive | inactive | inactive | inactive | inactive | –
2 | NN=C(N)N | inactive | inactive | inactive | inactive | inactive | inactive | inactive | inactive | inactive | inactive | inactive | inactive | inactive | inactive | inactive | inactive | inactive | inactive | inactive | inactive
3 | CN1C(=S)CN=C(c2ccccc2)c2cc(Cl)ccc21 | inactive | inactive | inactive | inactive | inactive | inactive | inactive | inactive | inactive | inactive | inactive | inactive | inactive | inactive | inactive | inactive | inactive | inactive | inactive | inactive
4 | FC(F)(F)c1cccc(C2=CCN(CCc3ccc4ccccc4c3)CC2)c1 | inactive | inactive | inactive | inactive | inactive | inactive | inactive | inactive | inactive | inactive | inactive | inactive | inactive | inactive | inactive | inactive | inactive | inactive | inactive | inactive
5 | Oc1cccc2cccnc12 | inactive | inactive | inactive | inactive | inactive | inactive | inactive | inactive | inactive | inactive | inactive | inactive | inactive | inactive | inactive | inactive | inactive | inactive | inactive | inactive
6 | CC(=O)[C@H]1CC[C@H]2[C@@H]3CC[C@H]4C[C@H](O)CC[C@]4(C)[C@H]3C(=O)C[C@]12C | inactive | inactive | inactive | inactive | inactive | inactive | inactive | inactive | inactive | inactive | inactive | inactive | inactive | inactive | inactive | inactive | inactive | inactive | inactive | inactive
7 | Oc1ccccc1-c1ccccc1 | inactive | inactive | inactive | inactive | inactive | inactive | inactive | inactive | inactive | inactive | inactive | inactive | inactive | inactive | inactive | inactive | inactive | inactive | inactive | inactive
8 | CN(C)CCc1ccc(O)cc1 | inactive | inactive | inactive | inactive | inactive | inactive | inactive | inactive | inactive | inactive | inactive | inactive | inactive | inactive | inactive | inactive | inactive | inactive | inactive | inactive
9 | CN1CCN(C(=O)O[C@H]2c3nccnc3C(=O)N2c2ccc(Cl)cn2)CC1 | inactive | inactive | inactive | inactive | inactive | inactive | inactive | inactive | inactive | inactive | inactive | inactive | inactive | inactive | inactive | inactive | inactive | inactive | inactive | inactive
10 | CC1NCCOC1c1ccccc1 (stereo not drawn) | inactive | inactive | inactive | inactive | inactive | inactive | – | inactive | inactive | inactive | inactive | inactive | – | inactive | inactive | inactive | inactive | inactive | inactive | inactive
11 | O=c1[nH]c2ccccc2n1CCCN1CCC(n2c(=O)[nH]c3cc(Cl)ccc32)CC1 | – | – | inactive | – | 10.7 µM (active) | inactive | 5.36 µM (active) | 8.49 µM (active) | 7.57 µM (active) | – | 7.94 µM (active) | inactive | – | 10 µM (active) | – | 6.31 µM (active) | 5.01 µM (active) | 11.2 µM (active) | 4.47 µM (active) | 2.24 µM (active)
12 | Oc1ccc(Cl)cc1Cc1ccccc1 | – | inactive | inactive | inactive | – | – | 7.57 µM (active) | 7.57 µM (active) | 10.7 µM (active) | 10 µM (active) | 11.2 µM (active) | inactive | 8.49 µM (active) | 12.6 µM (active) | – | 7.94 µM (active) | – | 12.6 µM (active) | 11.2 µM (active) | 2 µM (active)
13 | C[C@]12C/C(=C/O)C(=O)C[C@@H]1CC[C@@H]1[C@@H]2CC[C@@]2(C)[C@H]1CC[C@]2(C)O | inactive | inactive | inactive | inactive | inactive | inactive | – | – | inactive | inactive | inactive | inactive | inactive | inactive | inactive | inactive | inactive | inactive | – | –
14 | CC(C)NCC(O)c1ccccc1Cl (stereo not drawn) | – | inactive | – | inactive | – | – | 6.75 µM (active) | 6.75 µM (active) | – | 11.2 µM (active) | 7.94 µM (active) | inactive | 8.49 µM (active) | – | – | 7.08 µM (active) | 12.6 µM (active) | 3.98 µM (active) | 7.94 µM (active) | 4.47 µM (active)
15 | COc1ccc(C(=O)c2c(C)n(CCN3CCOCC3)c3ccccc23)cc1 | inactive | inactive | inactive | inactive | inactive | inactive | – | – | inactive | inactive | inactive | inactive | – | inactive | inactive | inactive | inactive | – | inactive | –
16 | c1ccc2c(c1)Nc1ccccc1S2 | – | – | – | – | 8.49 µM (active) | – | 6.75 µM (active) | 7.57 µM (active) | – | inactive | – | inactive | 3.79 µM (active) | – | inactive | inactive | – | – | – | 12.6 µM (active)
17 | N#CC(C#N)=Cc1ccc(O)c(O)c1 | inactive | inactive | inactive | inactive | – | inactive | inactive | – | inactive | inactive | inactive | inactive | – | inactive | inactive | inactive | inactive | inactive | inactive | inactive

Row | SMILES | Potency [1] | Potency [2] | Potency [3] | Potency [4] | Potency [5] | Potency [6] | Potency [7] | Potency [8] | Potency [9] | Potency [10] | Potency [11] | Potency [12] | Potency [13] | Potency [14] | Potency [15] | Potency [16] | Potency [17] | Potency [18] | Potency [19] | Potency [20]
18 | Cc1ccc(-c2nc3ccc(C)cn3c2CC(=O)N(C)C)cc1 | inactive | inactive | inactive | inactive | inactive | – | inactive | inactive | inactive | inactive | inactive | inactive | inactive | inactive | inactive | inactive | – | inactive | inactive | inactive
19 | O=[N+]([O-])c1cc([As](=O)(O)O)ccc1O | – | – | – | – | 4.55 µM (active) | 3.55 µM (active) | – | – | 5.73 µM (active) | 3.55 µM (active) | 3.16 µM (active) | 3.55 µM (active) | 4.55 µM (active) | 3.16 µM (active) | – | 3.55 µM (active) | – | – | – | 3.16 µM (active)
20 | Cc1cccc(C)c1NC1=NCCCS1 | – | inactive | – | – | – | – | – | – | – | 12.6 µM (active) | inactive | inactive | 8.49 µM (active) | inactive | inactive | – | – | – | – | 12.6 µM (active)
21 | CCCN1CCC[C@@H]2Cc3[nH]ncc3C[C@H]21 | inactive | inactive | inactive | inactive | inactive | – | inactive | inactive | inactive | – | – | – | inactive | – | – | – | – | – | – | –
22 | CCN(C(C)=O)c1cccc(-c2ccnc3c(C#N)cnn23)c1 | inactive | inactive | inactive | inactive | inactive | inactive | – | inactive | inactive | inactive | inactive | inactive | inactive | inactive | inactive | inactive | inactive | inactive | inactive | inactive
23 | Clc1cccc(N2CCNCC2)c1 | inactive | inactive | inactive | inactive | – | inactive | – | – | inactive | – | inactive | inactive | – | inactive | inactive | inactive | inactive | inactive | inactive | inactive
24 | CC(C)(C)NCC(O)c1cc(Cl)c(N)c(Cl)c1 (stereo not drawn) | – | inactive | inactive | inactive | – | inactive | 12 µM (active) | 8.49 µM (active) | – | 12.6 µM (active) | – | inactive | 7.57 µM (active) | inactive | – | 8.91 µM (active) | – | 7.94 µM (active) | 7.94 µM (active) | 11.2 µM (active)
25 | C=C(C)[C@H]1Cc2c(ccc3c2O[C@@H]2COc4cc(OC)c(OC)cc4[C@@H]2C3=O)O1 | inactive | inactive | inactive | inactive | – | inactive | – | – | – | inactive | inactive | inactive | – | inactive | inactive | inactive | inactive | – | inactive | 11.2 µM (active)
26 | COc1ccc(C(CN(C)C)C2(O)CCCCC2)cc1 (stereo not drawn) | inactive | inactive | – | inactive | – | inactive | inactive | – | inactive | – | inactive | inactive | – | inactive | inactive | – | inactive | inactive | inactive | inactive
27 | c1ccc(C2CC2)c(OCC2=NCCN2)c1 | inactive | inactive | inactive | inactive | inactive | inactive | – | – | inactive | – | inactive | inactive | – | inactive | inactive | inactive | inactive | inactive | inactive | inactive
28 | Oc1cc(Cl)ccc1Oc1ccc(Cl)cc1Cl | inactive | – | – | – | – | 10 µM (active) | 3.01 µM (active) | 6.01 µM (active) | 6.75 µM (active) | 11.2 µM (active) | 6.31 µM (active) | 11.2 µM (active) | 4.78 µM (active) | 8.91 µM (active) | 11.2 µM (active) | 3.16 µM (active) | 6.31 µM (active) | 4.47 µM (active) | 5.01 µM (active) | 1.58 µM (active)
29 | C=C1CC[C@@]2(O)[C@H]3Cc4ccc(O)c5c4[C@@]2(CCN3CC2CC2)[C@H]1O5 | inactive | inactive | inactive | inactive | inactive | inactive | – | inactive | inactive | – | inactive | inactive | – | inactive | inactive | inactive | inactive | inactive | inactive | inactive
30 | c1ccc2c(c1)OCC(C1=NCCN1)O2 (stereo not drawn) | inactive | inactive | inactive | inactive | – | inactive | – | – | inactive | inactive | inactive | inactive | – | inactive | inactive | inactive | inactive | inactive | inactive | –
31 | CC(CCc1ccccc1)NC(C)C(O)c1ccc(O)cc1 (stereo not drawn) | – | inactive | – | – | – | inactive | 9.53 µM (active) | – | – | 11.2 µM (active) | inactive | inactive | – | inactive | inactive | – | – | – | inactive | inactive
32 | CCC1(C2=NCCN2)Cc2ccccc2O1 (stereo not drawn) | – | – | – | – | 8.49 µM (active) | – | – | – | – | 10 µM (active) | inactive | inactive | 8.49 µM (active) | inactive | inactive | 12.6 µM (active) | – | 12.6 µM (active) | inactive | inactive
33 | N[C@@H](Cc1ccc(N(CCCl)CCCl)cc1)C(=O)O | inactive | inactive | inactive | inactive | – | – | 10.7 µM (active) | 15.1 µM (active) | inactive | 12.6 µM (active) | – | inactive | 15.1 µM (active) | – | inactive | – | – | – | – | –
